# Screening results as filed in PubChem BioAssay.
# Pf growth 48h: Primary qHTS for delayed death inhibitors of the malarial parasite plastid, 48 hour incubation; P. falciparum luciferase growth in erythrocytes, 48 h; Potency, µM (doses to about 28.7 µM), inactives show at the highest dose activity change, negative = inhibition, most hits filed as inhibitors; 310,000 compounds, 5.9% hits; also: % is scaled to controls: 0 for no effect and ±100 for the full control effect
#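 Compounds are pin-transferred into medium, infected erythrocytes (2% hematocrit, 0.1% parasitemia final) are added, and plates sit one parasite generation at 37 C in 5% CO2. Detection reagent is then added and luminescence measured.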
# AmpC inh no detg: qHTS Inhibitors of AmpC Beta-Lactamase (assay without detergent); P00811; AmpC nitrocefin hydrolysis, absorbance 480 nm, 0.0001% Triton; Potency, µM (highest dose often 57.1 µM), without a hit: at the top dose activity change, negative = inhibition, actives largely listed as inhibitors; 330,000 compounds, 0.52% hits;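 also: plate controls were no compound for no effect and no enzyme for full effect; nearly all actives have a fitted effect of over 20% in size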
# Target sequence (P00811 whole entry, looked up): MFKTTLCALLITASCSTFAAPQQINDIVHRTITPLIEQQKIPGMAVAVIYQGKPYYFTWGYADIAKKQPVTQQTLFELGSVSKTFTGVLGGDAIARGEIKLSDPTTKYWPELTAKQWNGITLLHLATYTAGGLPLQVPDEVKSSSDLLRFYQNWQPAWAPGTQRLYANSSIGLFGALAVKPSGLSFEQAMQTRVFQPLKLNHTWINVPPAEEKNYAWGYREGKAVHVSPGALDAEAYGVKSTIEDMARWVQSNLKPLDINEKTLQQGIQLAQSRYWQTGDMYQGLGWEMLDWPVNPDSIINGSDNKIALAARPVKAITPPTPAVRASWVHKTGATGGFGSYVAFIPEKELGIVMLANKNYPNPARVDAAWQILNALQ
#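 20 mM phosphate pH 7.0 + 0.01% (detergent screen) or 0.0001% Triton X-100; 5.3 nM AmpC reagent; cpd preinc 15 min RT; nitrocefin (800 uM stock) to start; A480 q20 s × 4 min; Activity was normalised to no-enzyme and no-compound control wells.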
# Pf growth 96h: Primary qHTS for delayed death inhibitors of the malarial parasite plastid, 96 hour incubation. P. falciparum luciferase reporter growth, 96 h. 320,000 compounds, 6.9% hits. Potency, µM (doses to about 28.7 µM), for inactives: at the top dose activity change, negative = inhibition, actives largely listed as inhibitors; also: % is scaled to controls: 0 for no effect and ±100 for the full control effect
#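 Two-generation exposure (96 h) targets delayed-death phenotype. Reporter parasites carrying integrated firefly luciferase, in red cells at 2% hematocrit and 0.05% parasitemia final, kept at 37 C, 5% CO2; luminescence loss indicates inhibition.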
# Sm TGR inh: qHTS Assay for the Inhibitors of Schistosoma Mansoni Peroxiredoxins; Schistosoma mansoni thioredoxin glutathione reductase (TGR), Q962Y6; purified TGR, DTNB reduction, TNB absorbance 405 nm; Potency, µM (highest dose often 114 µM), for inactives: top-dose activity change, negative = inhibition, hits mostly inhibitors; 360,000 compounds, 3% hits; also: % is scaled to controls: 0 for no effect and ±100 for the full control effect; nearly all actives have a fitted effect of over 60% in size
#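 First, TGR (20 nM dispensed) and NADPH were mixed with compound. Second, a 15 min room-temperature incubation followed. Third, further NADPH and then DTNB were added to start the reaction. Finally, TNB absorbance was monitored kinetically.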
# SARS PLpro yeast: qHTS of Yeast-based Assay for SARS-CoV PLP | S. cerevisiae expressing SARS-CoV PLpro, growth rescue | Potency, µM (doses to about 32.9 µM), for the others: top-dose activity, positive = growth rescue, hits mostly activators | 330,000 compounds, 0.19% hits | AID 485353, 2010; calls by dose curve; also: 0% is about no effect; nearly all actives have a fitted effect of over 55% in size
# AmpC detergent: qHTS Inhibitors of AmpC Beta-Lactamase (assay with detergent). 370,000 compounds, 0.041% hits. AmpC hydrolysis of nitrocefin, absorbance 480 nm, 0.01% Triton. Potency, µM (series often up to 114 µM), inactives show top-dose activity change, negative = inhibition, most hits filed as inhibitors;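 also: 0% = no-compound wells and -100% = no-enzyme wells; nearly all actives have a fitted effect of over 25% in size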
#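 20 mM phosphate pH 7.0 + 0.01% (detergent screen) or 0.0001% Triton X-100; 5.3 nM AmpC reagent; cpd preinc 15 min RT; nitrocefin (800 uM stock) to start; A480 q20 s × 4 min; Activity was normalised to no-enzyme and no-compound control wells.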
# Numbers without * were called inactive; ? = inconclusive; nt = no result given; [ ] = another dose, or the depositor's remark. Most compounds without a hit are left out; they make up all but 12% or so of the library. Unless noted, calls follow the shape of the dose curve; as a rule, active = well fitted curve in the direction sought with a large enough effect; inconclusive = small, poorly fitted or top-dose-only effect, or another doubt; inactive = no such curve, though single readings can be large; an effect the other way counts as inactive or inconclusive. Potency is read from the fitted curve at half-maximal effect.
SMILES,Pf growth 48h,AmpC inh no detg,Pf growth 96h,Sm TGR inh,SARS PLpro yeast,AmpC detergent
CCN(CC)S(=O)(=O)c1ccc(C(=O)Oc2ccc3c(c2)OCO3)cc1,-24%,-5%,3.3µM*,-3%,0%,-12%
CN1CCN(C(c2ccc(C(F)(F)F)cc2)c2cc(Cl)c3cccnc3c2O)CC1 (configuration not stated),?,1%,3.7µM*,0.63µM*,-15%,-7%
CCc1nn(CC(=O)NCCc2ccc(SC)cc2)c(=O)c2cc3sccc3n12,nt,nt,nt,-11%,nt,13%
COc1cc(OC)c(C2CC(=O)N3CN(C)CSC3=C2C#N)cc1OC (configuration not stated),nt,-18%,?,?,0%,?
Cn1c(=O)c2c(nc(CN3CCc4ccccc4C3)n2CCCO)n(C)c1=O,-13%,51%,80%,-12%,5%,3%
O=C(NCc1ccc(Cl)cc1)C1CCN(S(=O)(=O)Cc2ccccc2)CC1,nt,nt,nt,-16%,nt,-2%
CCOC(=O)C1CCN(C(=O)c2ccc(OC3CCN(C(=O)COC)CC3)cc2)CC1,6%,9%,21%,-21%,-5%,-4%
CCOC(=O)C(NC(=O)c1ccccc1Cl)(Nc1sc2c(c1C(N)=O)CCC2)C(F)(F)F (configuration not stated),?,-27%,4.1µM*,40µM*,13%,?
S=C(NCc1ccccn1)Nc1cccc(Cl)c1,9%,-25%,3%,-21%,30%,-3%
COc1ccc(CC(=O)Nc2cc(S(=O)(=O)N3CCCCC3)ccc2C)cc1OC,?,3%,-20%,-1%,6%,0%
Cc1cc(NC(=O)Cn2c(=O)c3c(ncn3CCC(C)C)n(Cc3ccccc3)c2=O)no1,3.3µM*,17%,6%,-2%,-2%,3%
Cc1ccc(-c2cc(C(=O)N3CCN(c4ccccc4O)CC3)c3ccccc3n2)cc1,3.3µM*,-2%,?,-17%,-10%,-6%
Cc1ccc(S(=O)(=O)N2CCOCC2)cc1NC(=O)CN1CCN(C)CC1,-22%,-22%,-23%,-1%,-1%,-1%
Cc1ccc2[nH]c(CCN(C)C)c(CN3CCOCC3)c2c1,13µM*,-16%,2.3µM*,-32%,-4%,2%
Cc1cccc(NS(=O)(=O)c2ccc3[nH]c(=O)[nH]c3c2)c1C,18%,-12%,42%,1%,1%,-3%
Cc1csc(NC(=O)C(Cc2ccccc2)n2cccc2)n1 (configuration not stated),?,-16%,?,?,-15%,-6%
O=C(Nc1ccccc1)C1CC2CCCC(C1)C2=O (configuration not stated),10%,-29%,3.7µM*,7%,3%,1%
O=S(=O)(NCC1(N2CCOCC2)CCCCC1)c1ccc(F)c(F)c1F,?,-2%,-10%,-6%,-1%,-15%
CCCS(=O)(=O)N1CC(=O)N(c2ccc(C)c(Cl)c2)C(C)(C(=O)NC2CCCCCC2)C1 (configuration not stated),nt,nt,nt,3%,nt,13%
CN(C)S(=O)(=O)N1CCN(c2ccnc3cc(Cl)ccc23)CC1,-19%,49%,0%,-9%,4%,-22%
CCN(c1ccccc1)S(=O)(=O)c1ccc(Cl)c(C(=O)N(CC2CCCO2)C2CCS(=O)(=O)C2)c1 (configuration not stated),1.7µM*,183%,?,7%,1%,3%
COc1ccc(C2OC34CCCCC3C(C#N)(C#N)C2(C#N)C(=N)O4)cc1 (configuration not stated),?,-45%,9%,40µM*,-5%,-10%
COc1cc(OC)c(NC(=O)NCc2ccc3c(c2)CCN3C(=O)c2ccccc2)cc1Cl,nt,nt,nt,10%,nt,20%
COc1ccc(CCNC(=S)N2CCN(S(=O)(=O)c3cccc(F)c3)CC2)cc1,?,-6%,?,3%,0%,?
CC(C)c1cccc(C2=CC(=O)C[C@H](c3ccc4c(c3)OCO4)C2)c1,13µM*,-38%,8.3µM*,-1%,-3%,13%
SMILES,Pf growth 48h,AmpC inh no detg,Pf growth 96h,Sm TGR inh,SARS PLpro yeast,AmpC detergent
O=[N+]([O-])c1cc(Br)c(Nc2ccccc2)c([N+](=O)[O-])c1,0.52µM*,-18%,10%,11µM*,-13%,-8%
Cc1ccc(C(=O)Nc2nc3ccccc3[nH]2)cc1,-98%,-30%,-39%,-1%,-8%,-6%
O=C(Nc1nc(-c2cccs2)cs1)c1ccc(Cl)s1,20%,-36%,?,5%,-75%,6%
CCCOc1ccc(/C=N/NC(=O)c2ccc3c(c2)OCO3)c(OCCC)c1,5.9µM*,-23%,?,-8%,1%,-8%
O=[N+]([O-])c1ccccc1/C=N/N1CCN(c2ccncc2S(=O)(=O)N2CCCCC2)CC1,12µM*,66%,2.3µM*,0%,-58%,-6%
O=C(Nc1cccc(C(F)(F)F)c1)c1c(O)c2ccccc2[nH]c1=O,28%,6%,15µM*,16%,18%,-8%
N=C1/C(=C/c2cccn2Cc2ccc(F)cc2)C(=O)N=C2SC=CN12,-28%,?,53%[5.75 µM],-20%,1%,-1%
CCN(CC)CCCN1C(=O)C(O)=C(C(=O)c2ccc(C)o2)C1c1ccc(C)o1 (configuration not stated),12%,-13%,-16%,50µM*,-35%,6%
Cc1ccc(CC(=O)NCc2nc(-c3ccccc3)no2)cc1,nt,nt,nt,14%,nt,18%
COc1cccc(NC(=O)Nc2c(C)n(C)n(-c3ccccc3)c2=O)c1,8%,-22%,15%,-9%,6%,-5%
O=C(NCCSCc1ccco1)c1ccc(=O)[nH]c1,-4%,-19%,-10%,35µM*,1%,-4%
Cc1cc2c(cc1S(=O)(=O)N(CCO)Cc1ccccc1)OCC(=O)N2,nt,nt,nt,5%,nt,20%
CCc1ccccc1NS(=O)(=O)c1ccc(NC(=O)N2CCCC2)cc1,nt,nt,nt,3%,nt,5%
COc1ccccc1Nc1nc(-c2sc(NC(=O)c3ccco3)nc2C)cs1,12µM*,-16%,9.3µM*,3%,-11%,2%
COc1ccc(/C=N/NC(=S)Nc2ccccc2)cc1COc1ccccc1F,-24%,14µM*,?,0%,2%,-4%
Cc1ccccc1NC(=O)c1cc2ccccn2n1,204%,-17%,278%,-6%,-5%,1%
